Laboratory results published in PubChem BioAssay (NCATS).
“And” between values parts separate entries of the source, which are not always exact repeats. Identical values can stand only once. Records with an inconclusive call do not appear. Entries that show only a call come without a potency. A structure can be active in one record and inactive in another. The source made the active and inactive calls. Calls come from the whole dose curve; as a rule, active = well fitted inhibition curve with a large enough effect; inconclusive = small, poorly fitted or top-dose-only effect; inactive = no such curve, though single readings can be large or run the other way.

Assay: Primary qHTS for inhibitors of nuclear receptor binding SET domain protein 2 (NSD2) in an RCH-ACV wild type WT cells (2C) (AID 1645877); note: nearly all actives have a fitted effect of over 70% in size
Details: RCH-ACV (leukaemia line) NSD2 WT (2C) viability, CellTiter-Glo, 72 h; series mostly up to 44.9 µM
Excerpt: Assay Provider: Jonathan D. Licht, MD
University of Florida College of Medicine, Gainesville, FL
Mutations in epigenetic regulators are common in relapsed pediatric acute lymphoblastic leukemia (ALL). Here, we uncovered the mechanism underlying the relapse of ALL driven by an activating mutation of the NSD2 histone methyltransferase (p.E1099K). […] Correction of this mutation restored glucocorticoid sensitivity. The transcriptional response to glucocorticoids was blocked in NSD2 mutant cells due to depressed glucocorticoid receptor (GR) levels and the failure of glucocorticoids to autoactivate GR expression. […] Pre-treatment of NSD2 p.E1099K cell lines and PDX samples with PRC2 inhibitors reversed glucocorticoid resistance in vitro and in vivo.
High-throughput drug screening of isogenic RCH-ACV cell lines was performed at the National Center for Advancing Translational Science (NCATS), National Institutes of Health as previously described (1). Briefly, isogenic RCH-ACV NSD2 p.E1099K mutant (9B) and WT cells (2C) were plated at 500 cells/well in a 1536-well plate with a 72-hour incubation with compounds prior to addition of CellTiter-Glo to assess cell viability. NCATS libraries screened include: NPC, MIPE 5.0, Kinase and NPACT. To determine compound activity in the qHTS assay, the concentration-response data for each sample was plotted and modeled by a four-parameter logistic fit yielding IC50 and efficacy (maximal response) values. The area under the curve (AUC) of the dose-response curve ensures both efficacy (magnitude of cell killing) and potency (concentration that elicits cell killing) are accounted for in the analysis of activity.
1. Tobie D Lee, Olivia W Lee, Kyle R Brimacombe, Lu Chen, Rajarshi Guha, Sabrina Lusvarghi, Bethilehem G Tebase, Carleen Klumpp-Thomas, Robert W Robey, Suresh V Ambudkar, Min Shen, Michael M Gottesman, Matthew D Hall. A High-Throughput Screen of a Library of Therapeutics Identifies Cytotoxic Substrates of P-glycoprotein. Mol Pharmacol. 2019, Nov;96(5):629-640.
Potency is the fitted concentration of half-maximal effect.

Compound	Potency	activity change, negative = cell killing
COc1cc(Oc2ccnc3cc(OC)c(OC)cc23)ccc1NC(=O)NC(C)c1nccs1 (stereo not given)	inactive and 8.33 µM (active)	–
Cc1n[nH]c(C)c1Cc1sc2c(c1C(=O)N1C[C@H](O)CO1)c(=O)n(C)c(=O)n2CC(C)C	inactive	–
Cc1ccc(NC(=O)c2cccc(C(C)(C)C#N)c2)cc1Nc1ccc2ncn(C)c(=O)c2c1	13.2 µM (active)	–
CC[C@H](Nc1ncnc2nc[nH]c12)c1nc2cccc(F)c2c(=O)n1-c1ccccc1	231 nM (active) and 1.18 µM (active)	-1.09% [at 9.23 µM] (inactive)
CCC(=O)N[C@H]1CC[C@H](C(=O)N(C)c2ccc(-c3nc4ccccc4o3)cc2)C1	18.6 µM (active)	–
Nc1nc2[nH]cc(CCc3ccc(C(=O)N[C@@H](CCC(=O)O)C(=O)O)cc3)c2c(=O)[nH]1	0.296 µM (active)	–
COc1c(Cl)cc2c([nH]c3cnccc32)c1NC(=O)c1cccnc1C	9.34 µM (active)	–
Clc1cccc(Cl)c1NC1=NCCN1	inactive	–
CC(=O)Oc1ccccc1C(=O)O	inactive	–
COc1cccc2cc(-c3nc(C4CCC(C(=O)O)CC4)n4ncnc(N)c34)[nH]c12 (stereo not given)	4.68 µM (active) and 820 nM (active)	–
CCCCNc1cc(C(=O)O)cc(S(N)(=O)=O)c1Oc1ccccc1	inactive	–
Cc1c(CCOc2ccc(C(=O)O)cc2)c2cc(Cl)ccc2n1C(c1ccccc1)c1ccccc1	inactive	–
CC1(C)CNc2cc(NC(=O)c3cccnc3NCc3ccncc3)ccc21	inactive	–
Nc1ncnc2nc(-c3ccc(N4CCOCC4)nc3)cc(-c3cccc(Br)c3)c12	20.9 µM (active)	–
CCn1c(-c2nonc2N)nc2cnc(Oc3cccc(NC(=O)c4ccc(OCCN5CCOCC5)cc4)c3)cc21	326 nM (active) and 417 nM (active)	–
Cc1cc(Nc2nc(N[C@@H](C)c3ncc(F)cn3)ncc2Cl)n[nH]1	2.05 µM (active) and 3.72 µM (active)	–
CN(C)c1ccc(C2Nc3ccc4ccccc4c3C3=C2C(=O)CC(C)(C)C3)cc1Br (stereo not given)	inactive	–
COc1ccc(C2=N[C@H](c3ccc(Cl)cc3)[C@H](c3ccc(Cl)cc3)N2C(=O)N2CCNC(=O)C2)c(OC(C)C)c1	18.6 µM (active)	–
Oc1ccc(C2CNCCc3c2cc(O)c(O)c3Cl)cc1 (stereo not given)	inactive	–
N[C@@H]1CONC1=O	inactive	–

Compound	Potency	activity change, negative = cell killing
C[C@]12CCC(=O)C=C1CC[C@@H]1[C@@H]2[C@@H](O)C[C@@]2(C)[C@H]1CC[C@]2(O)C(=O)CO	1.68 µM (active) and 296 nM (active)	–
c1ccc([C@H]2CN3CCSC3=N2)cc1	inactive	–
OC(CCN1CCCCC1)(c1ccccc1)C1CC2C=CC1C2 (stereo not given)	inactive	–
COCCNCCCn1c(C(=O)CF)c(-c2ccc(C)cc2)c2c(N)ncnc21	16.6 µM (active)	–
CCN(c1ccccc1)c1cc(NC)[n+](C)c(C)n1	inactive	–
Cc1ccnc(NS(=O)(=O)c2ccc(NC(=O)Nc3ccc(S(=O)(=O)Nc4nccc(C)n4)cc3)cc2)n1	inactive	–
c1ccc(-c2nn3c(c2-c2ccnc4cc(OCCN5CCOCC5)ccc24)CCC3)nc1	16.6 µM (active)	–
C1COC(NC(C2CC2)C2CC2)=N1	inactive	–
CC(C)c1onc(-c2c(Cl)cccc2Cl)c1COc1ccc(/C=C/c2cccc(C(=O)O)c2)c(Cl)c1	inactive	–
CCn1cc(C(=O)O)c(=O)c2cc(F)c(N3CCNC(C)C3)c(F)c21 (stereo not given)	inactive	–
NCCc1ccc(O)c(O)c1	inactive	–
CC(C)NCC(O)COc1ccc(COCCOC(C)C)cc1 (stereo not given)	inactive	–
CN([C@@H](Cc1ccc(OS(=O)(=O)c2cccc3cnccc23)cc1)C(=O)N1CCN(c2ccccc2)CC1)S(=O)(=O)c1cccc2cnccc12	–	9.55% [at 4.96 µM] (inactive)
O=C(O)CCc1ccc(NCc2cccc(Oc3ccccc3)c2)cc1	inactive	–
CCCn1c(=O)c2[nH]c(C34CC5CC3C[C@@H](C5)C4)nc2n(CCC)c1=O	inactive	–
O=c1[nH]c(-c2ccc(C(F)(F)F)cc2)nc2c1CSCC2	inactive	–
CCc1ccc(CCOc2ccc(CC3SC(=O)NC3=O)cc2)nc1 (stereo not given)	inactive	–
CN1CCN(CCCN2c3ccccc3Sc3ccc(C(F)(F)F)cc32)CC1	23.7 µM (active) and 16.6 µM (active)	–
Cc1[nH]c(=O)c(C#N)cc1-c1ccncc1	inactive	–
